# About 2,300 (0.64%) of roughly 360,000 compounds were called active.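 How the source made its calls: active means compounds giving at least 50% protection of heart cells from peroxide-induced death in the single-dose screen, raw or plate-pattern-corrected value; inactive means the rest.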 The sample as a whole holds a higher share of actives than the screen did.
# Test: H9c2 cardiomyocyte survival under peroxide injury – uHTS, H9c2 cells, ATPLite luminescence, primary screen (AID 588492);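 further: 0% = DMSO wells with peroxide and 100% = DMSO wells without peroxide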
# Conditions: H9c2 cardiomyocytes, 2 h, at 20 µM, hits give high values
row,Structure (SMILES),protection from H2O2 cell death
1,COc1ccc(C(=O)NNC(=O)c2cc(C)[nH]n2)cc1,7.7% (inactive)
2,CC(C)(C)OC(=O)C[C@@H]1C/C=C\C[C@@H](CC(=O)N[C@H](CO)Cc2ccccc2)C(=O)NCCOC1=O,12.4% (inactive)
3,Cc1ccc(S(=O)(=O)N(C)C)cc1NC(=O)CN1c2cccc3cccc(c23)S1(=O)=O,3.5% (inactive)
4,O=C(Nc1ccc(Cl)cc1)c1csc([C@H]2C[C@H](O)[C@@H](CO)O2)n1,-8.3% (inactive)
5,O=C(OCCOCn1cc(Br)c(=O)[nH]c1=O)c1ccccc1,7.1% (inactive)
6,O=C(CSCc1ccccc1Cl)NNC(=O)c1ccccc1,1.3% (inactive)
7,COc1cccc(/C=C(/CC(=O)Nc2ccc(N3CCOCC3)cc2)c2nc3ccccc3s2)c1,-4.6% (inactive)
8,CC(Oc1ccc(Cl)cc1)C(=O)OCC(=O)Nc1ncc(Cl)cc1Cl (stereo unspecified),7.1% (inactive)
9,Cc1ccc(S(=O)(=O)N2CCCC2C(=O)OCc2nc3sc(C)c(C)c3c(=O)[nH]2)cc1 (stereo unspecified),34.2% (inactive)
10,Cn1cccc1C(=O)NC(=O)COC(=O)Cc1coc2ccc3ccccc3c12,-3.6% (inactive)
11,COc1ccc(CCn2c(=N)c(C(=O)NCC3CCCO3)cc3c(=O)n4cccc(C)c4nc32)cc1OC (stereo unspecified),59.6% (active)
12,O=C(OC1CCOC1=O)c1ccc(-c2nc3ccccc3s2)s1 (stereo unspecified),-18.2% (inactive)
13,Cc1nc(N2CCN(c3ccccn3)CC2)c2c(C)c(C(=O)Nc3ccc(F)c(Cl)c3)sc2n1,31.9% (inactive)
14,CCOc1cc(-c2cc(-c3ccc(NC(C)=O)cc3)nc(N)c2C#N)ccc1O,65.8% (active)
15,O=C(COc1ccccc1)Nc1nonc1NC(=O)COc1ccccc1,-3.9% (inactive)
16,CCCCN(CCCC)CCC(O)c1cc2c(Cl)cc(Cl)cc2c2cc(C(F)(F)F)ccc12 (stereo unspecified),-33.9% (inactive)
17,CCCCNC(=O)C(C)N(CCN(C)C)C(=O)CCCCCN1C(=O)NC(c2ccc(Cl)cc2)C(C(=O)OCc2ccccc2)=C1C (stereo unspecified),-27% (inactive)
18,CCOC(=O)N1CCN(C(c2cccnc2)c2ccc3cccnc3c2O)CC1 (stereo unspecified),69.3% (active)
19,COc1ccc(-c2nn3c(-c4ccccc4)nnc3s2)cc1OC,63.1% (active)
20,O=C(NCc1cccs1)C(=O)NCC1OCCCN1S(=O)(=O)c1ccc(F)cc1 (stereo unspecified),6% (inactive)
21,CCc1ccc(/C=N/NC(=O)c2nnn(-c3nonc3N)c2CN2CCc3ccccc32)cc1,-2.2% (inactive)
22,Cc1ccccc1N(C(=O)CNC(=O)c1cccs1)C(C(=O)NC1CCCC1)c1ccncc1 (stereo unspecified),1.9% (inactive)
23,CN(C)C(CNC(=O)CCCOc1ccccc1)c1ccco1 (stereo unspecified),4.6% (inactive)

row,Structure (SMILES),protection from H2O2 cell death
1,S=c1[nH]c2ccccc2c2ccccc12,50.1% (active)
2,COc1ccccc1N(C)S(=O)(=O)c1ccc(Cl)c(C(=O)Nc2ccncc2)c1,-8.6% (inactive)
3,CC(=O)Nc1ccc(-c2csc(NC(=O)Nc3ccccc3)n2)cc1,50.5% (active)
4,N#Cc1ccccc1NC(=O)c1cccc(COc2ccc(Cl)cc2Cl)c1,-3.6% (inactive)
5,CC(C)(C)OC(=O)N1CCN(C(=O)c2[nH]c(C(F)(F)F)nc2-c2ccccc2)CC1,-1.1% (inactive)
6,O=C(c1cccnc1)N1CCN(S(=O)(=O)c2cccs2)CC1,10.1% (inactive)
7,CC(=O)c1ccc(-c2cnc3c(NC=O)cc(-c4cccc(NS(C)(=O)=O)c4)cn23)cc1,64.4% (active)
8,Cc1ccccc1NC(=O)CSC1=NCCN1,-2% (inactive)
9,Cc1c(CCC(=O)O)c(=O)oc2c(C)c(OCc3ccccc3Cl)ccc12,1.3% (inactive)
10,COc1ccc(-c2[nH]ncc2/C=N/NC(=O)c2cc(Br)ccc2O)c(OC)c1,3.5% (inactive)
11,CCOC(=O)c1cnc2nc(SCc3ccccc3Cl)[nH]n2c1=O,-2.4% (inactive)
12,COc1ccc(-c2nc3ccccc3n2CCC(C)C)cc1OC,6.5% (inactive)
13,COC(=O)[C@@H]1CCCN1C(=O)c1cc(COc2cccc3cccnc23)on1,11.6% (inactive)
14,Cc1ccc(N/C(N)=N/c2nc(C(F)(F)F)cc(C(F)(F)F)n2)cc1,-14.8% (inactive)
15,CC(C)c1c(C(=O)N/N=C/c2ccccc2C(=O)O)nnn1-c1nonc1N,5.1% (inactive)
16,CCOc1cc(N2CCOCC2)c(OCC)cc1NC(=O)COC(=O)[C@H](Cc1c[nH]c2ccccc12)NC(C)=O,10.2% (inactive)
17,Cc1occc1C(=O)N/N=C/c1ccc(-c2cccc([N+](=O)[O-])c2)o1,16.2% (inactive)
18,CC(=O)NC(c1cccc(F)c1)c1nc(-c2cccc(F)c2)cs1 (stereo unspecified),-2.7% (inactive)
19,Cc1ccc2nc(-c3ccc(NC(=O)c4cccnc4)cc3)oc2c1,48.1% (inactive)
20,O=C(N/N=C/c1cccc2cccnc12)[C@H]1C[C@@H]1c1ccccc1,84.8% (active)
21,O=C(COC(=O)c1cccc(Br)c1)Nc1cccc2c1C(=O)c1ccccc1C2=O,-6.9% (inactive)
22,COc1ccc(-c2cc(C(=O)N(C)CC(=O)Nc3ccccc3Cl)c3ccccc3n2)cc1OC,49.1% (inactive)
23,N#C/C(=C\c1ccc(O)c(O)c1)C(=O)NCc1ccccc1,55.9% (active)

row,Structure (SMILES),protection from H2O2 cell death
1,O=C(Cc1ccccc1)N/N=C/c1ccc(Cl)cc1Cl,-15.4% (inactive)
2,O=C(c1ccc(N2CCOCC2)c([N+](=O)[O-])c1)N1CCN(S(=O)(=O)c2cccs2)CC1,-4.8% (inactive)
3,CC(OC(=O)CNC(=O)c1cccc(F)c1)C(=O)NC1CCCCC1C (stereo unspecified),2% (inactive)
4,NC(c1ccccc1)c1csc(NC(=O)Nc2cccc(C(F)(F)F)c2)n1 (stereo unspecified),-10.6% (inactive)
5,CCOC12CC(C)(C)CC(C)(CC3=C1C(=O)CC(C)(C)C3)C2 (stereo unspecified),-0.9% (inactive)
6,CCc1ccc2c(c1)cc(CN(C(=S)Nc1ccccc1Cl)C1CC1)c1nnnn12,-3.2% (inactive)
7,CCC(C)(C)NC(=O)C(c1ccccn1)N(C(=O)c1csnn1)c1ccccc1 (stereo unspecified),1.1% (inactive)
8,Cc1onc(-c2ccccc2Cl)c1C(=O)OCc1nnc(-c2ccccc2)o1,-13.6% (inactive)
9,Cc1c(C(=O)O)nnn1-c1nonc1N,3.3% (inactive)
10,CCOC(=O)[C@H]1CCC[C@@H](NS(=O)(=O)c2ccc(NC(C)=O)cc2)C1,3.9% (inactive)
11,CSCCC(c1nnnn1Cc1ccccc1)N1CCN(C/C=C/c2ccccc2)CC1 (stereo unspecified),-2% (inactive)
12,NC(=O)CSC1=Nc2ccccc2C2=NC(CCC(=O)NCc3ccc(F)cc3)C(=O)N12 (stereo unspecified),2.5% (inactive)
13,CCc1ccc(OCC(=O)NCC(c2ccc(Cl)cc2)N2CCCCC2)cc1 (stereo unspecified),2.7% (inactive)
14,CC(Nc1ccccc1)c1cccnc1 (stereo unspecified),4.3% (inactive)
15,COC(=O)c1ccc(CSc2ccc3nnc(-c4ccccc4)n3n2)o1,80.8% (active)
16,O=c1cc(CN2CCN(S(=O)(=O)/C=C/c3ccccc3)CC2)c2ccc(O)cc2o1,24.9% (inactive)
17,O=C(COc1ccccc1F)Nc1nc(-c2ccccn2)cs1,60% (active)
18,O=C(CN1C(=O)NC2(CCCCCCC2)C1=O)NCc1ccc(F)cc1,-8.5% (inactive)
19,CCOC(=O)c1nc(Nc2ccc(C(=O)OC)cc2)c2ccccc2n1,50.6% (active)
20,Oc1cc2c(cc1O)CN(C(=S)NCCc1ccc(Cl)cc1)CCC2,74.4% (active)
21,Cc1oc(C(N)=O)cc1COc1ccc(C(N)=O)cc1,-0.9% (inactive)
22,CC(=O)c1cccc(-c2cnc3c(NC=O)cc(-c4ccc(N5CCN(C)CC5)cc4)cn23)c1,0.9% (inactive)
23,CCCC(=O)Nc1ccc2c(c1)nc1n2CCSC1,-7.4% (inactive)

row,Structure (SMILES),protection from H2O2 cell death
1,Cc1cccc(N(C(=O)c2csnn2)C(C(=O)NCc2ccccc2)c2ccncc2)c1 (stereo unspecified),2.2% (inactive)
2,CCCc1c(C)nc2scc(-c3ccc(Cl)cc3)n2c1=O,-0.2% (inactive)
3,Cc1cccc(NC(=S)NCCc2ccc(Cl)cc2)c1C,-6.5% (inactive)
4,Fc1ccc(-c2ccc(-c3nn4c(-c5ccco5)nnc4s3)o2)cc1,98.7% (active)
5,COc1ccc(S(=O)(=O)N2CCN(c3cnccn3)CC2)cc1,-1.4% (inactive)
6,COc1cccc(-c2cc(NC(C)=O)c3ncc(-c4cccc(C(C)=O)c4)n3c2)c1,24.1% (inactive)
7,Cn1c2ccc(F)cc2c2nnc(NN)nc21,56.4% (active)
8,COC(=O)C1=C(C)NC2=C(C(=O)c3ccccc32)C1c1ccc(-c2ccc(C(=O)O)cc2)o1 (stereo unspecified),60.9% (active)
9,COc1ccc(NS(=O)(=O)c2ccc(C)c(C(=O)NCC(c3cccs3)N3CCOCC3)c2)cc1 (stereo unspecified),-1.3% (inactive)
10,Cc1ccc(OCCOCCOc2ccc(Br)cc2/C=N\NC(=O)c2ccncc2)cc1,6.5% (inactive)
11,CN(C)S(=O)(=O)c1ccc(NC(=O)COC(=O)Cn2[nH]c(=O)c3ccccc3c2=O)cc1,72.5% (active)
12,COC(=O)c1ccc(Nc2ncnc3sccc23)cc1,5.6% (inactive)
13,Cc1nn(C)c(C)c1S(=O)(=O)N1CCC(CO)(Cc2ccc(Cl)cc2)CC1,-21.2% (inactive)
14,Cc1ccc2sc(NNC(=O)c3ccc4c(c3)OCCO4)nc2c1C,81.8% (active)
15,N#CC1(NC(=O)COC(=O)Cc2n[nH]c(=O)c3ccccc23)CCCCC1,30.9% (inactive)
16,CCOC(=O)c1cnc(-n2nc(C)cc2C)nc1NNc1cc(C)nc(-c2ccccc2)n1,78.5% (active)
17,O=C1OCCC1=COCCCCOC=C1CCOC1=O,3% (inactive)
18,N#Cc1ncc(C(F)(F)F)cc1Oc1cccnc1,-0.3% (inactive)
19,O=C(CCc1nnc(CCCCc2ccccc2)o1)NC(c1cccnc1)C(F)(F)F (stereo unspecified),0.8% (inactive)
20,COc1ccccc1Nc1ncnc2c1oc1ccccc12,7.1% (inactive)
21,O=C1N[C@@H](c2ccccc2)COC(=O)[C@H](Cc2ccc(F)cc2)C/C=C\C[C@@H]1CC(=O)N(CCO)Cc1ccccc1,8.2% (inactive)
22,COc1ccc(NC(=O)c2cc3nc(-c4ccccc4)cc(C)n3n2)cc1OC,36.7% (inactive)
